Compound activity from PubChem.
Mtb UGM inh: inhibitors of M. tuberculosis UDP-galactopyranose mutase | P9WIQ1 | purified UGM, fluorescence polarization probe displacement | inhibition, % at 10 µM | 320,000 compounds, 0.06% hits; in the data active means inhibition above about 10%, passing the limit was not always enough; inconclusive means no clear call, values can overlap the other calls
Target sequence (P9WIQ1 whole entry, looked up): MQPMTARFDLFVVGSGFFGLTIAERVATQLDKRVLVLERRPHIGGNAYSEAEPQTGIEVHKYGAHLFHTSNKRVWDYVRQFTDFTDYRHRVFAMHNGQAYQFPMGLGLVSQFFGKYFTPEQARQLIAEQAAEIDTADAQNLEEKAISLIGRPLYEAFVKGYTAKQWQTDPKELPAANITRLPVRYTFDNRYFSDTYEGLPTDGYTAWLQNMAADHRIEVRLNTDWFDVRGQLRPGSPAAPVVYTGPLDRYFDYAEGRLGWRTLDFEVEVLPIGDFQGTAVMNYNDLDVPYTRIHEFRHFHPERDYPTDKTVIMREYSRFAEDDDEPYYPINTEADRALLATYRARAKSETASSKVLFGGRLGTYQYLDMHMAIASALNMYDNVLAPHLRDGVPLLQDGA
Mtb bLac sens: beta-lactam sensitization of Mtb H37Rv | M. tuberculosis H37Rv growth with meropenem, percent inhibition | inhibition, % at 25 µM | 330,000 compounds, 0.27% hits | AID 434955; call rule not given here;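 further: growth measured after seven days incubation then overnight dye step; 0% = bacteria only wells and 100% = bacteria with antibiotic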
FadD28 binding: blocks FadD28 binding to the bisubstrate probe; 360,000 compounds, 0.22% hits; fluorescence polarization; inhibition, % at 12.5 µM; AID 588549; in the data active means inhibition above about 8.5%, passing the limit was not always enough; inconclusive means no clear call, values can overlap the other calls
BH1578 lux ind: induces V. cholerae light production without autoinducers | V. cholerae BH1578 lux reporter, luminescence, 6 h | activation, % at 18.7 µM | 350,000 compounds, 0.16% hits | AID 588436; in the data active means activation mostly above about 9.7%, no sharp cut-off; inconclusive means no clear call, values can overlap the other calls; inactive means mostly below about 3.7%
Rv3671c protease: inhibitors of M. tuberculosis serine protease Rv3671c; inhibition, % at 5.96 µM; 320,000 compounds, 0.048% hits; P9WHR9;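 further: extracellular domain of Rv3671c used as enzyme; 0% = enzyme with DMSO and 100% = no enzyme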
PrP 5UTR inh: suppresses PrP 5' UTR mRNA reporter expression; cell-based PrP 5' UTR mRNA reporter, plate reader; inhibition, % (concentration not given with the values); 340,000 compounds, 0.35% hits; AID 488862; in the data active means inhibition above about 52%; further: 0 = median of the neutral control wells
Rv3671c confirm: confirmation of M. tuberculosis Rv3671c protease inhibitors; shares compounds with Rv3671c protease; inhibition, % at 5.96 µM; 140 compounds, 40% hits; AID 2761
PrP 5UTR single: prion 5' UTR mRNA inhibition, cherry-pick retest; shares compounds with PrP 5UTR inh; 1,100 compounds, 48% hits; cell-based prion protein 5' UTR reporter, plate reader; inhibition, % at 2.5 µM; AID 504592; in the data active means inhibition above about 54%; inconclusive means no clear call, values can overlap the other calls
* marks the source's active call; other numbers are inactive results; i = inactive; u = inconclusive; x = no result given. Sampled rows, rich in hits. Any-hit rate of the full collection: about 0.76%. Unless noted, no stated cut-off is given here; in the data, active means inhibition above about 38%; inactive means the rest.

SMILES	Mtb UGM inh	Mtb bLac sens	FadD28 binding	BH1578 lux ind	Rv3671c protease	PrP 5UTR inh	Rv3671c confirm	others
O=c1cc(-c2ccc(Cl)cc2)[nH][nH]1	0	4	-3	0	-153	-30	x
C[C@H](O)C#Cc1ccc2c(c1)O[C@@H](CN(C)Cc1ccc(-c3ccccc3)cc1)[C@H](C)CN([C@@H](C)CO)S2(=O)=O	x	x	-5	-1	x	x	x
O=C1NC2C(=CC(O)C(O)C2O)c2cc3c(cc21)OCO3 (stereo not drawn)	x	x	-6	i	x	3	x
Cc1nc2nc(C(F)(F)F)[nH]c2nc1C	x	x	-4	i	x	x	x
O=C(COC(=O)CSc1ccc(F)cc1)NNC(=O)c1ccc([N+](=O)[O-])cc1	4	4	-2	-1	3	-25	x
COc1cc2nc(Nc3ccc(C)c(Cl)c3)nc(N)c2cc1OC	4	100	-5	i	74*	-3	74*
O=C(CC1SC(=O)NC1=O)Nc1ccc(Cl)cc1 (stereo not drawn)	5	-6	-1	4	-20	-8	x
O=C(c1ccc(Cl)cc1)N1CCCCC(Sc2nnc(-c3ccc4c(c3)OCO4)o2)C1=O (stereo not drawn)	3	-3	-2	i	-8	74*	x	PrP 5UTR single=78*
COc1ccccc1-c1cc(C(F)(F)F)nc(S(=O)(=O)CCCC(=O)N2CCOCC2)n1	5	94	-3	-1	-9	-19	x
Cc1nn(Cc2ccccc2)c(C)c1NC(=O)c1ccc([N+](=O)[O-])cc1[N+](=O)[O-]	-3	-1	-5	i	166*	-20	-7
CCCNC(=O)c1cc2ccccc2c(=O)o1	0	-8	-1	i	-7	-22	x
C=C1c2cccc(O)c2C(O)=C2C(=O)[C@]3(O)C(O)=C(C(N)=O)C(=O)[C@@H](N(C)C)[C@@H]3[C@@H](O)[C@H]12	6	79	4	-1	50*	4	3
CC1=C(C(=O)N(C)C)CC(CC(=O)NCc2cccc3ccccc23)C(=O)N1CCC1=CCCCC1 (stereo not drawn)	x	x	-2	0	x	x	x
CN1C(=O)NC(c2ccccc2[N+](=O)[O-])C2=C1CCCC2=O (stereo not drawn)	12*	0	7	0	74*	11	38*
CC(=O)OCC(=O)[C@H]1CC[C@H]2[C@@H]3CCC4=CC(=O)CC[C@]4(C)[C@H]3CC[C@]12C	1	3	0	4	-3	-14	x
CN(C)S(=O)(=O)c1ccc(NC(=O)CNc2cc(S(=O)(=O)N3CCCC3)ccc2OCC(F)(F)F)cc1	0	29	-4	0	-3	-9	x
COc1ccc(CNC(=O)COc2cc3c(c4oc(=O)cc(C)c24)CCC(C)(C)O3)c(OC)c1	x	x	-8	0	x	x	x
Cc1cc(Br)c(Cl)cc1NC(=O)CN1C(=O)C2C3CC(c4ccccc4)C(C3)C2C1=O (stereo not drawn)	0	84	-6	i	-79	-19	x
COc1ccc(-c2cc(C(F)(F)F)nc(S(=O)(=O)CCC(=O)N3CCOCC3)n2)cc1	-1	47	1	0	60*	10	-7
Nc1ccc(Nc2nc3ccccc3[nH]2)cc1	-1	-3	-2	0	50*	-26	46*
COc1cccc(/C=N/Nc2ccc([N+](=O)[O-])cn2)c1O	0	15	0	i	81*	58*	-4	PrP 5UTR single=48
O=C(CN1C(=O)c2ccccc2S1(=O)=O)c1ccccc1Cl	3	-2	-3	0	2	69*	x	PrP 5UTR single=70*
O=c1[nH]nc(CNc2ccc(O)cc2)c2ccccc12	0	-3	3	-5	40*	7	-7
c1ccc(-c2ccc(-c3nc(-c4ccccn4)no3)cc2)cc1	0	91	-1	8	-14	89*	x	PrP 5UTR single=91*
CCNC(=O)CC1C(=O)N(CC)C(=S)N1NC(=O)c1cccnc1 (stereo not drawn)	1	5	-3	0	0	80*	x	PrP 5UTR single=-8
SMILES	Mtb UGM inh	Mtb bLac sens	FadD28 binding	BH1578 lux ind	Rv3671c protease	PrP 5UTR inh	Rv3671c confirm	others
Cc1noc(C)c1S(=O)(=O)Nc1ccc2c(c1)C(=O)N([C@H](C)CO)C[C@H](C)[C@H](CN(C)C(=O)NC(C)C)OCCCC[C@@H](C)O2	x	x	-1	-1	x	x	x
Cc1c2ccccc2cc[n+]1CCCS(=O)(=O)[O-]	-1	7	-2	-1	0	-11	x
Oc1ccc(/C=N/Nc2ccnc3cc(Cl)ccc23)cc1O	-1	1	12*	0	54*	-45	30
Cc1ccc(C(=O)O/N=C(\N)c2ccccn2)c(Cl)c1	1	25	-4	1	-1	81*	x	PrP 5UTR single=94*
COc1cccc(NC(=O)Nc2cccc(C(=O)O)c2)c1	4	0	-1	0	-4	62*	x	PrP 5UTR single=63*
COc1ccccc1CNC(=O)C(NC(=O)Nc1ccccc1)C(C)C (stereo not drawn)	-1	-6	-4	-1	2	-29	x
O=[N+]([O-])c1nccn1CCCCCCCCCCCN1CCOCC1	x	x	-3	x	x	x	x
COc1ccc(CCNC(=O)CN2C(=O)COc3ccc(S(=O)(=O)N4CCOCC4)cc32)c(OC)c1	-1	-3	-6	0	-2	3	x
Cn1c(/C(C#N)=C/c2ccc(-c3ccc(S(N)(=O)=O)cc3)o2)nc2ccccc21	7	-1	11*	0	47*	-20	-4
Cc1nc2ncccn2c1-c1csc(Nc2ccc(N(C)C)cc2)n1	x	x	-3	0	x	60*	x	PrP 5UTR single=90*
O=C(O)c1ccc(N/N=C/c2ccc3c(c2)OCO3)cc1	-2	10	2	1	7	77*	x	PrP 5UTR single=65*
Cc1ccc(CNc2ccc(O)cc2)cc1	x	x	12*	-10	x	-19	x
O=C(NCc1ccco1)c1cccc(Nc2nc3ccc(Br)cc3[nH]2)c1	0	-3	-10	i	40*	-19	44*
CC(=O)Nc1ccc(SCC(=O)c2cc(C)n(Cc3cccs3)c2C)cc1	0	-3	0	1	3	61*	x	PrP 5UTR single=36
c1ccc(-c2nc3cc4ccccc4cc3[nH]2)nc1	0	89	-4	i	39*	1	44*
Cc1nn(CCCC(=O)Nc2cccnc2Cl)c(C)c1[N+](=O)[O-]	1	-6	-3	0	9	52*	x	PrP 5UTR single=-10
O=C(CCC(=O)c1cccs1)NNC(=O)c1cc(Cl)ccc1Cl	2	1	-5	1	4	-4	x
O=C(CSc1ccc(-c2nc3ccccc3[nH]2)cn1)Nc1ccc2c(c1)OCCO2	0	5	-3	i	-16	-190	x
COc1cccc(C(=O)O[C@H]2[C@H](Cc3ccccc3)NS(=O)(=O)[C@H]3C[C@@H]4C=C[C@]23O4)c1	0	-3	-1	1	-23	-64	x
Cc1nc(-c2ccc(S(=O)(=O)NCc3ccccn3)s2)cs1	0	-5	-1	i	5	-25	x
CC1CCCN(c2ncnc3c2cnn3-c2ccc(Cl)cc2)C1 (stereo not drawn)	2	10	-4	0	-7	88*	x	PrP 5UTR single=84*
Cc1cc2nc3s/c(=C/c4ccc(-c5ccccc5C(=O)O)o4)c(=O)n3c2cc1C	0	0	1	0	-5	15	x
CC(C)Cn1c(-c2ccc(Br)cc2)c[nH]c1=S	-1	-1	-1	0	10	-20	x
